Measurements: PubChem BioAssay (Tox21)
Several values for one entry are separate records, joined by “and”; a condition that tells them apart may be missing. Equal entries are not always repeated. Records with an inconclusive call do not appear. A structure can be active in one record and inactive in another. Activity calls are given as the source filed them. Unless noted, calls come from the whole dose curve.

Assays:
[1] = Nuclear factor erythroid 2-related factor 2/antioxidant responsive element (Nrf2/ARE) small molecule agonists: qHTS cell viability counter screen in human keratinocytes (AID 1919968; active = well fitted curve in the direction sought with a large enough effect in the repeat runs; an effect the other way counts as inactive or inconclusive; note: nearly all actives have a fitted effect of over 55% in size; note: potency is the fitted concentration of half-maximal effect)
Summary of the method: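 Stably transfected HaCaT (KeratinoSens), 1,500/well. Test agents in DMSO were applied for 23 h, 37 C/5% CO2. CellTiter-Fluor was incubated 1 h before the fluorescence read.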

[2] = Nuclear factor erythroid 2-related factor 2/antioxidant responsive element (Nrf2/ARE) small molecule agonists: luciferase reporter gene qHTS assay in human keratinocytes (AID 1919969); note: nearly all actives have a fitted effect of over 35% in size; note: potency is the fitted concentration of half-maximal effect
[3] = target: Gonadotropin-releasing hormone receptor (Homo sapiens) (UniProt P30968); experiment: Human gonadotropin-releasing hormone receptor (GnRHR) small molecule agonists, calcium flux assay in GnRHR-HEK293 cells (AID 1920063); note: nearly all actives have a fitted effect of over 35% in size
Summary of the method: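 Stable human GnRHR HEK293 line. 18 h plating, then calcium dye for 1 h at 37 C. Agonist-mode compound addition from DMSO stocks; fluorescence monitored 3 min.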

[4] = target: KiSS-1 receptor (Homo sapiens) (UniProt Q969F8); experiment: Human kisspeptin (KISS1R) small molecule agonists, calcium flux assay in KISS1R-HEK293 cells (AID 1920064; active = well fitted curve in the direction sought with a large enough effect in the repeat runs; an effect the other way counts as inactive or inconclusive)
Summary of the method: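 After overnight (18 h) culture at 37 C/5% CO2, human KISS1R-HEK293 cells received calcium dye for 1 h, then test compound; emission at 540 nm (excitation 480 nm) was tracked for 3 min.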

[5] = G protein-coupled receptor (GPCR) small molecule agonists, calcium flux assay: HEK293 wild type cell line counter screen (AID 1920065)
Summary of the method: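 Following 18 h incubation at 37 C/5% CO2, plates got calcium dye for 1 h; compounds, ATP or DMSO were then pinned in and fluorescence followed kinetically (480/540 nm).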

[6] = p53 small molecule agonists, cell-based qHTS assay with human liver microsomes (AID 1963577)
Summary of the method: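 p53RE-bla reporter cells were pre-incubated 5 h at 37 C, then treated with compounds plus human liver microsomes (0.5 mg/mL final) and NADPH (0.5 mg/mL final) for 16 h at 37 C. Beta-lactamase activity was read by LiveBLAzer fluorescence after 2 h at room temperature.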

[7] = p53 small molecule agonists, cell-based qHTS assay with rat liver microsomes (AID 1963578)
Summary of the method: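 p53RE-bla cells were exposed to compounds together with rat liver microsomes (0.5 mg/mL final) and NADPH (0.5 mg/mL final) for 16 h at 37 C, then read by LiveBLAzer beta-lactamase fluorescence after 2 h at room temperature.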

[8] = p53 small molecule agonists, cell-based qHTS assay with human liver microsomes: qHTS cell viability counter screen (AID 1963579); note: nearly all actives have a fitted effect of over 45% in size; note: potency is the fitted concentration of half-maximal effect
Summary of the method: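 p53RE-bla cells (4,000/well) were pre-incubated 5 h at 37 C, then given compounds in DMSO plus human liver microsomes (0.5 mg/mL final) and NADPH (0.5 mg/mL final) for 16 h at 37 C. Viability was read by CellTiter-Glo luminescence.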

[9] = p53 small molecule agonists, cell-based qHTS assay with rat liver microsomes: qHTS cell viability counter screen (AID 1963580); note: nearly all actives have a fitted effect of over 45% in size; note: potency is the fitted concentration of half-maximal effect
Summary of the method: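 Luminescent ATP readout (CellTiter-Glo, 30 min at room temperature) reports viability of p53RE-bla HCT-116 cells after 16 h at 37 C with test compounds under metabolic activation by rat liver microsomes and NADPH at 0.5 mg/mL final each.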

[10] = p53 small molecule agonists, cell-based qHTS assay: qHTS cell viability counter screen (AID 1963581); note: nearly all actives have a fitted effect of over 45% in size
Summary of the method: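 qHTS counter screen: 16 h compound exposure at 37 C of p53RE-bla HCT-116 cells (4,000 per well, seeded 5 h prior), cell viability by ATP luminescence.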

[11] = p53 small molecule agonists, cell-based qHTS assay (AID 1963582; active = well fitted activation curve with a large enough effect in the signal ratio in the repeat runs, not every such curve was filed as active; the % refers to the signal ratio)
Summary of the method: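 Measured: fluorescence from cleaved LiveBLAzer substrate. System: p53RE-bla cells, 16 h compound treatment at 37 C, 2 h substrate step at room temperature.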

[12] = target: 5-hydroxytryptamine receptor 2A (Homo sapiens) (UniProt P28223); experiment: 5-hydroxytryptamine receptor 2A (HTR2A) small molecule antagonists, cell-based qHTS assay (AID 1963586); note: nearly all actives have a fitted effect of over 45% in size
Summary of the method: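 CHO cells stably expressing human HTR2A were plated for 18 h at 37 C, then loaded with calcium dye for 1 h. Compounds were preincubated 5 min at room temperature before DOI (4 nM solution) was added. Kinetic fluorescence was read for 3 min.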

[13] = target: Muscarinic acetylcholine receptor M1 (Homo sapiens) (UniProt P11229); experiment: Cholinergic receptor muscarinic 1 (CHRM1) small molecule antagonists, cell-based qHTS assay (AID 1963588); note: nearly all actives have a fitted effect of over 40% in size; note: potency is the fitted concentration of half-maximal effect
Summary of the method: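 Compounds were tested at 15 concentrations in three independent runs. Dye-loaded CHRM1-CHO cells were exposed 5 min at room temperature before stimulation by acetylcholine added at 50nM. Intracellular calcium was read kinetically on FDSS for 3 min.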

[14] = target: Muscarinic acetylcholine receptor M1 (Homo sapiens) (UniProt P11229); experiment: Cholinergic receptor muscarinic 1 (CHRM1) small molecule agonists, cell-based qHTS assay (AID 1963589); note: nearly all actives have a fitted effect of over 35% in size
Summary of the method: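 Kinetic fluorescence (1 s intervals) of calcium-sensitive dye in human M1 CHO cells after compound addition; cells pre-incubated 18 h at 37 C/5% CO2 and dye-loaded 1 h.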

[15] = cAMP Responsive Elements (CRE) small molecule agonists, cell-based qHTS assay (AID 1963590)
Summary of the method: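 Test agents in DMSO were incubated 3 h at 37 C/5% CO2 with CRE-bla HEK 293T cells seeded 18 h earlier; LiveBLAzer B/G FRET substrate was added and read after 2 h at room temperature.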

[16] = cAMP Responsive Elements (CRE) small molecule antagonists, cell-based qHTS assay (AID 1963591; active = well fitted inhibition curve with a large enough effect in the signal ratio in the repeat runs, not every such curve was filed as active; the % refers to the signal ratio)
Summary of the method: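 Reporter line CRE-bla HEK 293T in dialyzed-FBS DMEM; cells preincubated 18 h, treated 3 h with compound plus NKH477 (0.25 uM final); LiveBLAzer FRET, 2 h RT.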

[17] = target: Beta-2 adrenergic receptor (Homo sapiens) (UniProt P07550); experiment: Adrenergic beta2 receptor (ADRB2) small molecule antagonists, cell-based qHTS assay (AID 1963592); note: series mostly up to about 92 µM; nearly all actives have a fitted effect of over 50% in size
Summary of the method: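 Assay format: CHO-ADRB2 cells, 18-20hr seeding at 37C/5% CO2, then compound plus 1nM isoproterenol agonist mix for 0.5hr RT. Homogeneous time-resolved fluorescence cAMP detection after 1hr, expressed as 665/615 nm ratio.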

[18] = target: D(2) dopamine receptor (Homo sapiens) (UniProt P14416); experiment: Dopamine D2 receptor (DRD2) small molecule agonists, cell-based qHTS assay (AID 1963594); note: nearly all actives have a fitted effect of over 35% in size
Summary of the method: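 HEK293 cells stably expressing DRD2 were cultured 24 h at 37 C, then given Ro20-1724 (0.1 mM final) and compounds for 10 min at room temperature. NKH477 (200nM) was then added for 30 min. cAMP was read by HTRF.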

[19] = target: D(2) dopamine receptor (Homo sapiens) (UniProt P14416); experiment: Dopamine D2 receptor (DRD2) small molecule antagonists, cell-based qHTS assay (AID 1963595; active = well fitted inhibition curve with a large enough effect in the signal ratio in the repeat runs, with a control signal flat; the % refers to the signal ratio)
Summary of the method: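 Cells were plated and grown for 24 h at 37 °C. Ro20-1724 (0.1 mM final) went in first, then compound for 10 min. NKH477 (200 nM) with quinpirole (12 nM) followed for 30 min at RT, then HTRF detection reagents for 1 h.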

[20] = target: Beta-2 adrenergic receptor (Homo sapiens) (UniProt P07550); experiment: Adrenergic beta2 receptor (ADRB2) small molecule agonists, cell-based qHTS assay (AID 1963593);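 note: CHO cells stably overexpressing human ADRB2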
Summary of the method: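 CHO cells stably over-expressing ADRB2 were plated overnight at 37C, then dosed with compounds plus a stimulation mix containing 100uM IBMX and 25uM Ro-20-1724 for 0.5hr at room temperature. cAMP was measured by HTRF competition, 1hr.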

Measured: Potency

Chain of 5-hydroxytryptamine receptor 2A (Homo sapiens) (P28223 whole entry, looked up): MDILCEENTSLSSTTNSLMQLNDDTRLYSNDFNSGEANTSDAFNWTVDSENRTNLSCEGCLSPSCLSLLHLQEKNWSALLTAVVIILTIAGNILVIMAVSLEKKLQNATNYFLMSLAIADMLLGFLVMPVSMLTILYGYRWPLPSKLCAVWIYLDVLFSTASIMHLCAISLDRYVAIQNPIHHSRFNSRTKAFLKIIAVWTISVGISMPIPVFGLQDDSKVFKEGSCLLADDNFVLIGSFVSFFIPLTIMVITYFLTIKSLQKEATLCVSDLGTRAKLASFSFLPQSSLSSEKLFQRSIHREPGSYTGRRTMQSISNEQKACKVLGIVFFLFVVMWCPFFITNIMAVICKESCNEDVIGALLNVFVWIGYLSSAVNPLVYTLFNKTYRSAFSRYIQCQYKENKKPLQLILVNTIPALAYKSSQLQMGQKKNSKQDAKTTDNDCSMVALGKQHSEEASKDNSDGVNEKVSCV
Chain of Muscarinic acetylcholine receptor M1 (Homo sapiens) (P11229 whole entry, looked up): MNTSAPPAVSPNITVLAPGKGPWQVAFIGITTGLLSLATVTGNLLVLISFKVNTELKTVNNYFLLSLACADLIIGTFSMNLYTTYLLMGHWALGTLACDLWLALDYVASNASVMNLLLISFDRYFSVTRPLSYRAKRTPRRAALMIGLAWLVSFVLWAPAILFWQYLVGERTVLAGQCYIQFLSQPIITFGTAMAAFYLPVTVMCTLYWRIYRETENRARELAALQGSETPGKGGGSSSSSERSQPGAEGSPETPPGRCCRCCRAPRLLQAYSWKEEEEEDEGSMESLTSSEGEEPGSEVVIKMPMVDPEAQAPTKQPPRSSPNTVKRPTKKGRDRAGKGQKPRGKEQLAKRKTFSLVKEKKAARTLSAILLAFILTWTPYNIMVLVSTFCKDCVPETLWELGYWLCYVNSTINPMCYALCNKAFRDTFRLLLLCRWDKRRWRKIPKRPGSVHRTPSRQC
Chain of D(2) dopamine receptor (Homo sapiens) (P14416 whole entry, looked up): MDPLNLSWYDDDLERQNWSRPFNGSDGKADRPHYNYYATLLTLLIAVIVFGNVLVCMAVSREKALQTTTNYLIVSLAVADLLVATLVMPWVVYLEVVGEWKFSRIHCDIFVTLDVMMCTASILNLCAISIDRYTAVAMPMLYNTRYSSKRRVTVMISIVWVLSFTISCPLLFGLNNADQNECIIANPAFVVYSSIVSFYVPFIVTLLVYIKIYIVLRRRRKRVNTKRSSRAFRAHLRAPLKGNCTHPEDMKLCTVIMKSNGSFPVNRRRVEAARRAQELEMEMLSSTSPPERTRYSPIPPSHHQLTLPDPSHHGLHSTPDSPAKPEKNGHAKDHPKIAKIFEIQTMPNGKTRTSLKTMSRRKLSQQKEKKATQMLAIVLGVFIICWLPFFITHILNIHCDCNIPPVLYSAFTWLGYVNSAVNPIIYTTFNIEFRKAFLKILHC
Chain of Beta-2 adrenergic receptor (Homo sapiens) (P07550 whole entry, looked up): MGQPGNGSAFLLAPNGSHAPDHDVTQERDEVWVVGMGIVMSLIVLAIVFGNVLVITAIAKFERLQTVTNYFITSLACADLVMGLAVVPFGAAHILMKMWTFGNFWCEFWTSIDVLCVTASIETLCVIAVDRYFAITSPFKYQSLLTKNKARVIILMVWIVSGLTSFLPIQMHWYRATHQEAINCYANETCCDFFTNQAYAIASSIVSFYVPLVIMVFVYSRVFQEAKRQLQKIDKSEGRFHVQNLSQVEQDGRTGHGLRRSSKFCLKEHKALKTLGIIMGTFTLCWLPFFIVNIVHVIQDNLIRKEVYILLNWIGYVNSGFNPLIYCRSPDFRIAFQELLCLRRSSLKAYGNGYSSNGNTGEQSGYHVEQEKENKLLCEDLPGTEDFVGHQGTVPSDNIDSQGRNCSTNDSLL
Chain of Gonadotropin-releasing hormone receptor (Homo sapiens) (P30968 whole entry, looked up): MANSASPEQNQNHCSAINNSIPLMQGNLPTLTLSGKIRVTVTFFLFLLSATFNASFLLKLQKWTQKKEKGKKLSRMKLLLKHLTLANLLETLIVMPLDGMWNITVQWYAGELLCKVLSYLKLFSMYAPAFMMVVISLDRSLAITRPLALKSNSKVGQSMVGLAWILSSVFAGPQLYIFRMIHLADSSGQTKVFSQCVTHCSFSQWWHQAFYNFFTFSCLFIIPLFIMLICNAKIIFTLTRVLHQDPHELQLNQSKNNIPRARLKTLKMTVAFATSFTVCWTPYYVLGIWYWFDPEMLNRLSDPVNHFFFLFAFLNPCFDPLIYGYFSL
Chain of KiSS-1 receptor (Homo sapiens) (Q969F8 whole entry, looked up): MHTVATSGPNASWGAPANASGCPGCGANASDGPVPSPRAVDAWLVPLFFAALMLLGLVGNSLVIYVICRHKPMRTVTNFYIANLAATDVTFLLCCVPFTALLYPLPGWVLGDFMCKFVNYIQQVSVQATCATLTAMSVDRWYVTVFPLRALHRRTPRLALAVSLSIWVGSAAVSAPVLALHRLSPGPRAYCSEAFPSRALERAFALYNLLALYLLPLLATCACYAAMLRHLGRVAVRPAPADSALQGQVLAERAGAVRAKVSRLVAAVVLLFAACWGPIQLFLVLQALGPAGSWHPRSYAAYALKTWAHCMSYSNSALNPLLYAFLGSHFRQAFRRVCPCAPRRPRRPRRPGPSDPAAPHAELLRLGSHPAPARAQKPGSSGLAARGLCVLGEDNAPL

C[C@@H]1CCC[C@H](C)N1
not listed: [20]
inactive: all other assays above

CC(=O)O[C@]1(C(C)=O)CC[C@H]2[C@@H]3C=C(C)C4=CC(=O)CC[C@]4(C)[C@H]3CC[C@@]21C
not listed: [12] | [13] | [14] | [15] | [16]
inactive: all other assays above

Oc1ccc(OCc2ccccc2)cc1
active: [2] 8.45 µM
not listed: [12] | [13] | [14] | [16]
inactive: all other assays above

NC(=O)C1CO1 (centres undefined)
not listed: [12] | [19] | [20]
inactive: all other assays above

CCc1ccc(C)nc1
not listed: [12] | [16] | [18]
inactive: all other assays above

CC(C)(C)CC(C)(C)c1ccc(OCCOCC[N+](C)(C)Cc2ccccc2)cc1
active: [1] 24.3 µM and 10.6 µM
20.4 µM (active) and inactive: [8]
not listed: [12] | [13] | [14] | [15] | [17] | [19] | [20]
inactive: all other assays above

CC(C)CC(O)CC(C)C
not listed: [11]
inactive: all other assays above

Nc1cc(=O)[nH]c(N)n1
not listed: [11] | [20]
inactive: all other assays above

C[N+](C)(C)CC[N+]1(C)Cc2c(Cl)c(Cl)c(Cl)c(Cl)c2C1
not listed: [12] | [14] | [20]
inactive: all other assays above

CC(=O)CC/C=C(\C)CC/C=C(\C)CC/C=C(\C)CCC=C(C)C
active: [2] 26.6 µM
not listed: [12] | [18] | [20]
inactive: all other assays above

Cc1oncc1C(=O)Nc1ccc(C(F)(F)F)cc1
27.3 µM (active) and inactive: [2]
20.4 µM (active) and inactive: [8]
active: [9] 20.4 µM
not listed: [12] | [13] | [14] | [15] | [20]
inactive: all other assays above

O=C1CCN(c2ccccc2)N1
not listed: [12] | [13] | [18] | [20]
inactive: all other assays above

COc1cc(C=O)ccc1OC(=O)C(C)C
not listed: [12] | [13] | [15]
inactive: all other assays above

Cc1ccc(S(=O)(=O)NC2CCCCC2)cc1
not listed: [11]
inactive: all other assays above

CCCCCCCC/C=C\CCCCCCCC(N)=O
not listed: [12] | [15]
inactive: all other assays above

C[CH2][Ge]([Cl])([CH2]C)[CH2]C
not listed: [12] | [20]
inactive: all other assays above

Nc1cc(-c2ccncc2)c[nH]c1=O
not listed: [12] | [13] | [14] | [18]
inactive: all other assays above

Cc1onc(-c2ccccc2)c1C(=O)Cl
not listed: [12] | [14]
inactive: all other assays above

COc1cc(C)c(Cc2cnc(N)nc2N)cc1OC
not listed: [12] | [13]
inactive: all other assays above

Cc1ccc2c(ccc3ccccc32)c1
not listed: [12] | [15]
inactive: all other assays above

O=C(O)c1cc(=O)c2c(OCC(O)COc3cccc4oc(C(=O)O)cc(=O)c34)cccc2o1
not listed: [12] | [13] | [14]
inactive: all other assays above

NCC1CCCC(CN)C1 (centres undefined)
active: [13] 18.8 µM
not listed: [11] | [18]
inactive: all other assays above

CC1CNCC(C)O1 (centres undefined)
not listed: [12] | [17] | [18]
inactive: all other assays above

CC(C)=CCCC(C)CC=O (centres undefined)
not listed: [12] | [13] | [14]
inactive: all other assays above

Cc1cccc(N(C)C(=S)Oc2ccc3ccccc3c2)c1
active: [2] 21.7 µM
not listed: [12] | [13] | [14] | [20]
inactive: all other assays above

CCCC[C@H]1CN(CC2CCOCC2)C(=O)OC12CCN(C1(C)CCN(C(=O)c3c(C)ncnc3C)CC1)CC2
not listed: [11]
inactive: all other assays above

CCN(Cc1cccc(S(=O)(=O)O)c1)c1ccccc1
not listed: [11] | [19] | [20]
inactive: all other assays above

O=c1[nH]c(=O)n([C@H]2CCCO2)cc1F
not listed: [12] | [13] | [14] | [17]
inactive: all other assays above

NCCNCCN
not listed: [12]
inactive: all other assays above

Cc1ccc(C)o1
not listed: [12] | [20]
inactive: all other assays above

CC/C=C\CCOC(=O)C(C)C
not listed: [11]
inactive: all other assays above

c1ccc(Nc2cccc3ccccc23)cc1
inactive and 68.6 µM (active): [2]
active: [1] 61.9 µM | [8] 46.4 µM
not listed: [12] | [14] | [15] | [16] | [20]
inactive: all other assays above
